{"source": "PubChem BioAssay (EPA / NIEHS)", "note": "Records with an inconclusive call do not appear. The source made the active and inactive calls. How the source made its calls: active means hit-call score of the fitted dose curve at least 0.9, where 1 is the maximum; inconclusive means response in the unintended direction; inactive means score below 0.9."}
{"experiment": "ACEA_ER_AUC_viability: ACEA Biosciences xCELLigence Real-Time Cell Analysis on Estrogen Receptor Agonism for Viability (AID 2283782);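 further: continuous compound exposure with impedance area under curve over 80 h; hit means loss of impedance signal meaning reduced cell growth or viability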", "method_in_brief": "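T-47D human breast cells in phenol red-free RPMI1640 with 10% charcoal-stripped FBS were dosed with an 8-point 1:4 dilution series from 100 uM top final concentration, in duplicate. Impedance-based growth was followed for 80 h; AUC analysed versus DMSO.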"}
{"smiles": "CCCCCCCCCCBr", "outcome": "inactive"}
{"smiles": "O=C(Cc1ccccc1)OCCc1ccccc1", "AC50": "82.5 µM (active)"}
{"smiles": "Cc1c([N+](=O)[O-])c(C)c([N+](=O)[O-])c(C(C)(C)C)c1[N+](=O)[O-]", "outcome": "inactive"}
{"smiles": "COCC(=O)N(c1c(C)cccc1C)[C@H](C)C(=O)OC", "AC50": "50 µM (active)"}
{"smiles": "O=C(Cl)OCCOCCOC(=O)Cl", "outcome": "inactive"}
{"smiles": "CCN(N=O)C(N)=O", "outcome": "inactive"}
{"smiles": "NC(=O)CCl", "AC50": "39.6 µM (active)"}
{"smiles": "OC[P+](CO)(CO)CO", "AC50": "50 µM (active)"}
{"smiles": "C[N+](C)(C)Cc1ccccc1", "outcome": "inactive"}
{"smiles": "O=C1C=CC(=O)c2ccccc21", "AC50": "22.5 µM (active)"}
{"smiles": "c1ccc2c(c1)Oc1ccccc1O2", "outcome": "inactive"}
{"smiles": "Nc1nc(N)nc(Cl)n1", "outcome": "inactive"}
{"smiles": "O=C=Nc1ccc(Cl)cc1", "AC50": "29.9 µM (active)"}
{"smiles": "ClCCN1CCOCC1", "AC50": "31.6 µM (active)"}
{"smiles": "O=NN1CCCCCCC1", "outcome": "inactive"}
{"smiles": "CCCCS(=O)(=O)Cl", "AC50": "53.1 µM (active)"}
{"smiles": "CCOP(=O)(OCC)OC(=CCl)c1ccc(Cl)cc1Cl", "AC50": "77.8 µM (active)"}
{"smiles": "CCOC(=O)Cc1ccccc1", "AC50": "50 µM (active)"}
{"smiles": "O=S(=O)(C(Cl)(Cl)Cl)C(Cl)(Cl)Cl", "AC50": "5.21 µM (active)"}
{"smiles": "c1ccc2sc(SNC3CCCCC3)nc2c1", "AC50": "85.5 µM (active)"}
{"smiles": "Brc1c(Br)c(Br)c(Oc2c(Br)c(Br)c(Br)c(Br)c2Br)c(Br)c1Br", "outcome": "inactive"}
{"smiles": "C1CN2CCN1CC2", "outcome": "inactive"}
{"smiles": "CC[N+](CC)(CC)CC", "outcome": "inactive"}
{"smiles": "CCOC(=O)c1ccccc1S(=O)(=O)NC(=O)Nc1nc(Cl)cc(OC)n1", "outcome": "inactive"}
{"smiles": "Cc1ccc(CCl)cc1", "AC50": "40.7 µM (active)"}
{"smiles": "O=[N+]([O-])c1ccc(Nc2ccccc2)cc1", "outcome": "inactive"}
{"smiles": "CC1(C)[C@H](C(=O)O[C@H](C#N)c2cccc(Oc3ccccc3)c2)[C@@H]1/C=C(\\Cl)C(F)(F)F", "AC50": "42.5 µM (active)"}
{"smiles": "O=C/C(Cl)=C(/Cl)C(=O)O", "AC50": "73.9 µM (active)"}
{"smiles": "Cc1ccccc1OP(=O)(Oc1ccccc1)Oc1ccccc1", "AC50": "62.9 µM (active)"}
{"smiles": "N#Cc1ccc(Cl)cc1", "AC50": "50 µM (active)"}
